# Compound activity deposited in PubChem BioAssay by several laboratories.
# The list is not random: actives were taken first. Their share in the collection is about 0.7%.
# Cdc25B inh: human M-phase inducer phosphatase 2 inhibition; P30305; recombinant Cdc25B, OMFP fluorescence Ex485/Em525; inhibition, %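 (compounds tested at 10 µM final in the well)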; 65,000 tested, 0.1% active; AID 368; in the data active means inhibition above about 50%
# Target sequence (P30305 whole entry, looked up): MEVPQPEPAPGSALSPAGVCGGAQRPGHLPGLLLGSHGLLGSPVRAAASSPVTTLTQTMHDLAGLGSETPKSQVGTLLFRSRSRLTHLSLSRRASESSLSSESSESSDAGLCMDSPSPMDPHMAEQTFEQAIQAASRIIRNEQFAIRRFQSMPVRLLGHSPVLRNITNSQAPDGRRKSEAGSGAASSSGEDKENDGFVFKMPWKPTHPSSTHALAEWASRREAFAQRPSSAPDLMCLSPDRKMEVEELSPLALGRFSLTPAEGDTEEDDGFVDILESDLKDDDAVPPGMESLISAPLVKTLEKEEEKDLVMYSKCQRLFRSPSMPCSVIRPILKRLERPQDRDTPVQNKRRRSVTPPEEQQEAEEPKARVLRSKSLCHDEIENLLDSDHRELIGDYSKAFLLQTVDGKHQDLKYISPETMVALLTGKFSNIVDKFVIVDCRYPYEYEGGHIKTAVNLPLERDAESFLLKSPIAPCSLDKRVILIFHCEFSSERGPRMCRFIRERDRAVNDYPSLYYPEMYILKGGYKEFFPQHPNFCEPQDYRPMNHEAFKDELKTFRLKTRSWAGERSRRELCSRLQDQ
# HePTP inhibitor: human HePTP phosphatase inhibition; 110,000 tested, 0.64% active; recombinant HePTP phosphatase activity, OD absorbance; inhibition, % at 20 µM; AID 521; in the data active means inhibition above about 50%;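 further: plate controls were vehicle for no effect and reference inhibitor for full effect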
# MKP-1 inh: inhibitors of human MKP-1 phosphatase; recombinant MKP-1, OMFP hydrolysis fluorescence; inhibition, %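 (compounds tested at a single concentration somewhere between 10 and 100 µM)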; 65,000 tested, 0.15% active; AID 374;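 active means inhibition above about 50%, limit read from the data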;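 further: 0% = DMSO max control wells and 100% = wells with enzyme stopped by NaOH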
# * marks the source's active call; other numbers are inactive results; · = no result given; ! = not active in a repeat.
SMILES,Cdc25B inh,HePTP inhibitor,MKP-1 inh
Cc1ccccc1/C=C(/C#N)C(=O)Nc1cccc(Br)c1,·,-8,·
COC(=O)c1ccc(/C=C/C(=O)c2cccc([N+](=O)[O-])c2)cc1,·,-5,·
CC(C(=O)N1CCN(c2ccccc2)CC1)N1C(=O)c2ccccc2C1=O (configuration not stated),·,-16,·
Cc1cccc(C)c1OCC(=O)Nc1ccc(N(C)C)cc1,·,8,·
CC(C)(C)C1(C)OC(O)(C(Cl)(Cl)Cl)CC1=O (configuration not stated),·,103*,·
Cc1cc(C)nc(Sc2c(C)nn(-c3ccccc3)c2C)n1,2,11,25
CCOc1ccc(NC(=S)NC(NC(=O)c2ccc(Br)cc2)C(Cl)(Cl)Cl)cc1 (configuration not stated),·,-11,·
CC1C2C=CC(C1C(=O)N(C=O)c1cccc([N+](=O)[O-])c1)C2C1=CCCC1 (configuration not stated),·,1,·
O=C(O)C1Nc2ccc([N+](=O)[O-])cc2C2C=CCC12 (configuration not stated),·,104*,·
O=C(c1ccc(-c2ccccc2)cc1)N1CCN(C2CC3CCC2C3)CC1 (configuration not stated),·,71*,·
Cc1no[n+]([O-])c1COc1ccccc1C=C1C(=O)NC(=S)NC1=O,·,12,·
Cc1ccc(C)n1-c1ccc(Cl)c(C(=O)O)c1,·,104*,·
C=CCN1C(=O)/C(=C/c2ccc(C)cc2)C(=O)NC1=S,·,9,·
O=[N+]([O-])c1ccc(C=Nc2ccc(Br)c(Cl)c2)s1,·,9,·
CCOC(=O)c1c(NC(=O)c2ccncc2)sc(C(C)=O)c1C,·,105*,·
COc1cccc(-n2cnc3cccc(N)c32)c1,-1,92*!,1
CCc1ccccc1NC(=O)c1c(NC(=O)c2ccccc2Br)sc2c1CCC2,·,-7,·
CCN(CC)Cc1c(O)ccc2oc(C)c(C(=O)c3ccc(OC)cc3OC)c12,·,1,·
CN1CCN(C(=O)CC23CC4CC(CC(C4)C2)C3)CC1,-7,104*!,0
O=C(Nc1ccc2c(c1)OCO2)c1nn2c(c1Br)NC(c1cccs1)CC2C(F)(F)F (configuration not stated),·,2,·
COC(=O)CCC(=O)Oc1ccc(OC(=O)CCC(=O)OC)cc1,59*,4,56*
CCOc1ccc(C(=O)Nc2ccc(OC(F)(F)F)cc2)cc1,·,103*,·
CC(=O)n1c(SCC(=O)Nc2ccccc2)nc2ccccc21,·,2,·
Cc1c(C(=O)O)c(-c2ccccc2)nn1-c1ccccc1,-4,11,-2
O=C(Cc1ccc(-c2ccccc2)cc1)Nc1ccc(F)cc1,·,2,·
SMILES,Cdc25B inh,HePTP inhibitor,MKP-1 inh
O=C1NC(=S)S/C1=C/c1ccc(OCc2cccc(C(=O)O)c2)cc1,·,12,·
O=C(CSc1nc2ccc(N3C(=O)c4ccccc4C3=O)cc2s1)Nc1ccc(F)cc1,·,0,·
O=C(O)c1ccc(N2C(=O)C=CC2=O)cc1Cl,·,47,·
CCCC1=NN2C(=N)/C(=C/c3ccc(-c4ccc([N+](=O)[O-])cc4C)o3)C(=O)N=C2S1,·,82*,·
CCOC(=O)C(=CC1=C/C(=C/N(C)C)C(=O)O1)C(=O)OCC,·,81*,·
COc1ccccc1/C=N\Nc1nc(-c2ccccc2)cc(-c2ccccc2)n1,·,1,·
O=[N+]([O-])c1ccccc1S(=O)(=O)NC12CC3CC(CC(C3)C1)C2,·,7,·
COc1ccc(N2C(=O)CC(N3CCN(C(c4ccccc4)c4ccc(Cl)cc4)CC3)C2=O)cc1 (configuration not stated),·,105*,·
CC1(C)Cc2c(sc3ncn4nc(CO/N=C/c5ccccc5Cl)nc4c23)C(C)(C)N1,·,6,·
COc1cccc(N2C(=O)CC(N3CCN(C(c4ccccc4)c4ccccc4)CC3)C2=O)c1 (configuration not stated),·,-30,·
Cc1cccc(OCC(O)CN2C(=O)NC(C)(C)C2=O)c1 (configuration not stated),·,104*,·
COC(=O)c1c(N)sc(C(=O)Nc2ccccc2OC)c1C,·,66*,·
COc1ccccc1NC(=O)C1=C(C)NC(=S)NC1c1cccc(OC)c1OC (configuration not stated),·,6,·
O=C1C=CC(=O)c2c1c(-c1ccccc1)nn2-c1ccccc1,·,71*,·
CCOC(=O)C(=Cc1cc(OC)c(OC)cc1Br)C(=O)OCC,·,3,·
O=C(CC12CC3CC(C1)CC(CC(=O)N1CCOCC1)(C3)C2)N1CCOCC1,·,-14,·
CCNC(=O)CN(c1cccc(Cl)c1)S(=O)(=O)c1ccccc1,·,16,·
Cc1ccc(-n2[nH]c(=O)c(/C=C3\C=Nc4ccccc43)c2O)cc1,·,94*,·
CC1CCc2c(sc(NC(=O)c3ccccc3)c2C(N)=O)C1 (configuration not stated),·,5,·
Cn1c(=O)oc2cc(S(=O)(=O)NCCC(=O)NC3CCCC3)ccc21,-19,6,52*
Cc1ccc(-c2ccccc2)n1-c1ccc(Cl)c(C(=O)O)c1,·,-9,·
O=C(/C=C\c1ccc(-c2cc(Cl)ccc2Cl)o1)c1ccccc1,·,-2,·
Cc1ccc(C)n1-c1cc(C(=O)O)ccc1Cl,·,103*,·
O=C(c1ccccc1Cl)N1CCc2ccccc21,·,4,·
COc1ccc(/C(C)=N\OCc2nc3c4c5c(sc4ncn3n2)CCCC5)cc1OC,·,-11,·
SMILES,Cdc25B inh,HePTP inhibitor,MKP-1 inh
CCOc1cccc(=O)c2c(C)oc(C)c12,·,-14,·
CSc1ccc(C=Nc2ccccc2C(N)=O)cc1,·,-1,·
O=C(O)C1Nc2c(C(=O)N3CCOCC3)cccc2C2C=CCC12 (configuration not stated),18,25,37
CC(=O)Nc1cc(-c2ccc(C)cc2)nn1Cc1ccccc1,·,104*,·
Cc1c(-c2cccc(Cl)c2)nc2ccccc2c1C(=O)O,·,105*,·
CCN1C(=O)/C(=C/c2c(NCCCn3ccnc3)nc3c(C)cccn3c2=O)SC1=S,·,-5,·
[O-]/[N+](=C\c1ccncc1)c1ccc(Br)cc1,-21,-6,57*
COC(=O)C1=C(C)NC2=C(C(=O)c3ccccc32)C1c1ccc(-c2ccccc2C(=O)O)o1 (configuration not stated),·,10,·
Cc1ccc(CN2CCN(CC(=O)N3CCc4ccccc4C3)C2=O)cc1,-2,-1,32
CC(=O)NN1C(=O)/C(=C\c2ccc(I)o2)SC1=S,·,3,·
COc1cc(C(=O)N/N=C/c2cc(Cl)ccc2O)ccc1O,·,-13,·
CC(=O)N1c2ccc3ccccc3c2C2C=CCC2C1c1ccc(Br)cc1 (configuration not stated),·,-12,·
CCOC(=O)C(CCOc1c(C)cc(C)cc1Cl)C(=O)OCC,·,2,·
O=C(c1ccccc1F)N1CCN(C2CC3CCC2C3)CC1 (configuration not stated),·,6,·
CCOC(=O)C1=C(C)N=c2s/c(=C\c3ccc([N+](=O)[O-])o3)c(=O)n2C1c1ccc(OC)cc1 (configuration not stated),·,52*,·
Cc1cc(C)nc(SCC(=O)NCCc2ccccc2)n1,·,9,·
CCOC(=O)c1cc(-c2ccc(/C=N\n3cnnc3)o2)ccc1Cl,8,-6,-2
O=C(O)C1Nc2ccc3ccccc3c2C2C=CCC12 (configuration not stated),·,102*,·
O=C1NC(=S)N/C1=C/c1ccc(-c2cc(C(=O)O)ccc2Cl)o1,·,104*,·
C=CCN1C(=O)/C(=C\c2cc(Br)cc(Cl)c2O)C(=O)NC1=S,·,-3,·
O=C1c2cc(S(=O)(=O)n3cnc4ccccc43)ccc2-c2ccc(S(=O)(=O)n3cnc4ccccc43)cc21,·,1,·
Cc1ccc(OCC(=O)Nc2cccc(I)c2)c(Br)c1,·,-7,·
